Data: PubChem BioAssay AID1159580 (chemical genetic matrix, 2015)
Values joined by “and” are separate entries in the source; they are usually repeats but may differ in a detail not shown here. Identical values can stand only once. Out of some 5,500 compounds screened, about 2,000 (36%) were called active. Another 18% or so got no clear call; they are omitted. Rule as the data show it: active = normalized growth mostly below about 0.91 (no sharp cut-off); inconclusive = no clear call, values can overlap the other calls; inactive = mostly above about 0.92. This is one part of the list.

Test: chemical genetic growth profiling, strain panel (AID 1159580);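 also: tested at 20 µM; growth read once vehicle control cultures reached saturation at 30 °C; 1 = growth at the plate median or of vehicle wells; lower values mean less growth of the strain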
Details: growth OD

Measured: normalized growth

C#CCN(C)Cc1ccccc1
inactive: S. cerevisiae deletion strains, locus YJR075W, strain HOC1, hits give low values 0.991 | S. cerevisiae deletion strains, locus YKL009W, strain mrt4, hits give low values 1.02 | S. cerevisiae deletion strains, locus YKL068W, hits give low values 1 | S. cerevisiae deletion strains, locus YKL085W, strain MDH1 (second series), hits give low values 1 | S. cerevisiae deletion strains, locus YKL085W, strain MDH1, hits give low values 1 | S. cerevisiae deletion strains, locus YKL160W, strain elf1, hits give low values 1.01 | S. cerevisiae deletion strains, locus YKL190W, strain CNB1, hits give low values 0.997 | S. cerevisiae deletion strains, locus YKR001C, strain vps1, hits give low values 1.02 | S. cerevisiae deletion strains, locus YKR026C, strain gcn3, hits give low values 1.02 | S. cerevisiae deletion strains, locus YKR091W, strain srl3, hits give low values 1.02 | S. cerevisiae deletion strains, locus YLL001W, strain dnm1, hits give low values 1.02 | S. cerevisiae deletion strains, locus YLL026W, hits give low values 1 | S. cerevisiae deletion strains, locus YLL041C, strain sdh2, hits give low values 0.968 | S. cerevisiae deletion strains, locus YLR027C, strain aat2, hits give low values 0.991 | S. cerevisiae deletion strains, locus YLR039C, strain RIC1, hits give low values 1.02 | S. cerevisiae deletion strains, locus YLR058C, strain SHM2, hits give low values 0.998 | S. cerevisiae deletion strains, locus YLR102C, strain apc9, hits give low values 1.01 | S. cerevisiae deletion strains, locus YLR113W, strain HOG1, hits give low values 1 | S. cerevisiae deletion strains, locus YLR221C, strain rsa3, hits give low values 1.01 | S. cerevisiae deletion strains, locus YLR258W, strain gsy2, hits give low values 1 | S. cerevisiae deletion strains, locus YLR262C, strain YPT6 (second series), hits give low values 1.05 | S. cerevisiae deletion strains, locus YLR262C, strain YPT6, hits give low values 0.997 | S. cerevisiae deletion strains, locus YLR268W, strain sec22, hits give low values 1.06 | S. cerevisiae deletion strains, locus YLR320W, strain mms22, hits give low values 0.99 | S. cerevisiae deletion strains, locus YLR330W, strain CHS5, hits give low values 1 | S. cerevisiae deletion strains, locus YLR342W, strain FKS1 (second series), hits give low values 1.02 | S. cerevisiae deletion strains, locus YLR342W, strain FKS1, hits give low values 1.03 | S. cerevisiae deletion strains, locus YLR357W, strain rsc2, hits give low values 1.05 | S. cerevisiae deletion strains, locus YLR370C, strain arc18, hits give low values 0.987 | S. cerevisiae deletion strains, locus YLR371W, strain rom2, hits give low values 1.02 | S. cerevisiae deletion strains, locus YLR384C, strain iki3, hits give low values 0.996 | S. cerevisiae deletion strains, locus YLR418C, strain cdc73, hits give low values 1.02 | S. cerevisiae deletion strains, locus YML016C, strain PPZ1, hits give low values 1 | S. cerevisiae deletion strains, locus YML032C, strain rad52, hits give low values 1.02 | S. cerevisiae deletion strains, locus YML120C, strain ndi1, hits give low values 0.999 | S. cerevisiae deletion strains, locus YML124C, strain tub3, hits give low values 1.01 | S. cerevisiae deletion strains, locus YMR058W, strain fet3, hits give low values 1.04 | S. cerevisiae deletion strains, locus YMR078C, strain ctf18, hits give low values 1.02 | S. cerevisiae deletion strains, locus YMR125W, strain sto1, hits give low values 1.03 | S. cerevisiae deletion strains, locus YMR129W, hits give low values 0.988 | S. cerevisiae deletion strains, locus YMR205C, strain PFK2, hits give low values 0.98 | S. cerevisiae deletion strains, locus YMR223W, strain ubp8, hits give low values 0.98 | S. cerevisiae deletion strains, locus YMR231W, strain pep5, hits give low values 1.02 | S. cerevisiae deletion strains, locus YMR263W, strain SAP30, hits give low values 0.995 | S. cerevisiae deletion strains, locus YMR307W, strain GAS1, hits give low values 0.994 and 0.99 | S. cerevisiae deletion strains, locus YNL067W, strain RPL9B, hits give low values 0.99 | S. cerevisiae deletion strains, locus YNL071W, strain lat1, hits give low values 1.02 | S. cerevisiae deletion strains, locus YNL128W, strain TEP1, hits give low values 1.01 and 0.994 | S. cerevisiae deletion strains, locus YNL153C, strain GIM3, hits give low values 1.15 | S. cerevisiae deletion strains, locus YNL175C, strain NOP13, hits give low values 1.01 | S. cerevisiae deletion strains, locus YNL183C, strain NPR1, hits give low values 0.944 | S. cerevisiae deletion strains, locus YNL197C, strain WHI3, hits give low values 1.01 | S. cerevisiae deletion strains, locus YNL209W, strain ssb2, hits give low values 1.02 | S. cerevisiae deletion strains, locus YNL224C, strain SQS1, hits give low values 1.04 | S. cerevisiae deletion strains, locus YNL233W, strain BNI4, hits give low values 0.996 | S. cerevisiae deletion strains, locus YNL248C, strain rpa49, hits give low values 1.03 | S. cerevisiae deletion strains, locus YNL250W, strain rad50, hits give low values 1.01 | S. cerevisiae deletion strains, locus YNL271C, strain bni1, hits give low values 1.02 | S. cerevisiae deletion strains, locus YNL298W, strain CLA4, hits give low values 1.03 | S. cerevisiae deletion strains, locus YNL307C, strain MCK1, hits give low values 1.03 | S. cerevisiae deletion strains, locus YNL322C, strain KRE1 (second series), hits give low values 1.03 | S. cerevisiae deletion strains, locus YNR049C, strain mso1, hits give low values 0.961 | S. cerevisiae deletion strains, locus YNR052C, strain pop2, hits give low values 1.03 | S. cerevisiae deletion strains, locus YOL006C, strain TOP1, hits give low values 1 | S. cerevisiae deletion strains, locus YOL012C, strain htz1 0.939 | S. cerevisiae deletion strains, locus YOL147C, strain pex11, hits give low values 1.02 | S. cerevisiae deletion strains, locus YOR001W, strain rrp6, hits give low values 1.01 | S. cerevisiae deletion strains, locus YOR061W, strain CKA2, hits give low values 1 | S. cerevisiae deletion strains, locus YOR069W, strain VPS5, hits give low values 1 | S. cerevisiae deletion strains, locus YOR070C, strain gyp1, hits give low values 1.01 | S. cerevisiae deletion strains, locus YOR080W, strain dia2, hits give low values 1.02 | S. cerevisiae deletion strains, locus YOR083W, strain WHI5 (second series), hits give low values 1.01 | S. cerevisiae deletion strains, locus YOR083W, strain WHI5, hits give low values 1 | S. cerevisiae deletion strains, locus YOR106W, strain vam3, hits give low values 0.996 | S. cerevisiae deletion strains, locus YOR136W, strain idh2, hits give low values 1.01 | S. cerevisiae deletion strains, locus YOR144C, strain elg1, hits give low values 1.01 | S. cerevisiae deletion strains, locus YOR184W, strain ser1, hits give low values 1.01 | S. cerevisiae deletion strains, locus YOR231W, strain MKK1, hits give low values 0.997 | S. cerevisiae deletion strains, locus YOR265W, strain rbl2, hits give low values 1.01 | S. cerevisiae deletion strains, locus YOR270C, strain vph1, hits give low values 1.06 | S. cerevisiae deletion strains, locus YOR290C, strain snf2, hits give low values 0.999 | S. cerevisiae deletion strains, locus YOR316C, strain cot1, hits give low values 1.02 | S. cerevisiae deletion strains, locus YPL051W, strain arl3, hits give low values 1.02 | S. cerevisiae deletion strains, locus YPL078C, strain atp4, hits give low values 1.05 | S. cerevisiae deletion strains, locus YPL106C, strain sse1, hits give low values 1.07 | S. cerevisiae deletion strains, locus YPL240C, strain hsp82, hits give low values 0.979 | S. cerevisiae deletion strains, locus YPL256C, strain CLN2, hits give low values 0.939 | S. cerevisiae deletion strains, locus YPR119W, strain clb2, hits give low values 1.02 | S. cerevisiae deletion strains, locus YPR141C, strain kar3, hits give low values 1 | S. cerevisiae deletion strains, locus YPR163C, strain tif3, hits give low values 1.02 | S. cerevisiae deletion strains, locus YPR167C, strain met16, hits give low values 1.02 | S. cerevisiae deletion strains, strain wtn01, hits give low values 1.02 | S. cerevisiae strains, strain wild type, hits give low values 0.998
